Activity calls are given as the source filed them. Unless noted, no rule for the calls is given here.
Assays:
[1] = HepG2 liver cancer cell viability effects, profiling panel, resazurin fluorescence, 24 h, PK04 Diversity Set (AID 1172); conditions: higher = more signal
[2] = basal S. cerevisiae growth modulation, no modifier, primary screen, OD600, strain BY4716, 24 h, basal condition (AID 1173); conditions: OD600, 24 h, higher = more signal, called active from +8 up or from −8 down
[3] = MM1S myeloma cell viability, profiling panel, resazurin fluorescence, basal, 24 h, PK04 Diversity Set (AID 1174); conditions: higher = more signal, called active from +8 up or from −8 down;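 also: MM1S multiple myeloma cell line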
[4] = biological target: Dihydroorotate dehydrogenase (quinone), mitochondrial (Plasmodium falciparum (isolate 3D7)) (UniProt Q08210); assay: PfDHODH enzyme inhibitors, primary screen, biochemical, C-terminal His tag, absorbance 600 nm (AID 1175); conditions: DCIP absorbance 600 nm, higher = more signal, called active from +8 up or from −8 down;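 also: recombinant parasite enzyme with a five histidine tag at its C terminus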
Dihydroorotate dehydrogenase (quinone), mitochondrial (Plasmodium falciparum (isolate 3D7)), sequence (Q08210 whole entry, looked up): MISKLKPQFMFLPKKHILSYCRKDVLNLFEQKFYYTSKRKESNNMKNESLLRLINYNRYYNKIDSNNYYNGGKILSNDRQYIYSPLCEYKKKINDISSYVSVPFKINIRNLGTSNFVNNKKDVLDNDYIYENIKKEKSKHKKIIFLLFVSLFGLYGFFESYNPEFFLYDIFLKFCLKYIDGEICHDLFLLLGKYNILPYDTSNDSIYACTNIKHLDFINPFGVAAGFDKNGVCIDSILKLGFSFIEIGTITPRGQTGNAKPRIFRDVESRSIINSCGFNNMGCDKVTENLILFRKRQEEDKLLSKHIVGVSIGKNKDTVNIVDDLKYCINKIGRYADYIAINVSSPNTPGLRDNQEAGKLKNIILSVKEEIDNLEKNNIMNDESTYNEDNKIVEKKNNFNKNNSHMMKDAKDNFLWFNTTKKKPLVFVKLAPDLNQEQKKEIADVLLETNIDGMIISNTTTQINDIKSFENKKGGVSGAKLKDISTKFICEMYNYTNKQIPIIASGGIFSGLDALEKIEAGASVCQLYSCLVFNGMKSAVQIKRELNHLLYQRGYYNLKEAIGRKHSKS

[5] = P. aeruginosa biofilm formation inhibitors, primary screen, strain PAO1, LB-PBS medium, absorbance 600 nm (AID 1176); conditions: P. aeruginosa PAO1 growth/biofilm, A600, 12 h; higher = more signal
[6] = S. cerevisiae RM11-1a growth modifiers, primary screen, strain RM11-1a, OD600, basal, 24 h (AID 1177); conditions: OD600, 24 h, higher = more signal, called active from +8 up or from −8 down;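 also: cultures grown under basal conditions with no added stressor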
[7] = E. coli acrAB mutant growth effects, primary screen, E. coli filamentation inducers, strain DRC39, OD650, 24 h (AID 1178); conditions: higher = more signal, called active from +8 up or from −8 down;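 also: growth measured as culture turbidity by optical density at 650 nm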
[8] = E. coli acrAB mutant growth effects, primary screen, E. coli filamentation inducers, strain DRC39, OD650, 48 h (AID 1179);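 also: screen aims at cell division blockers that make cells filament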; conditions: E. coli DRC39 delta-acrAB growth, higher = more signal, called active from +8 up or from −8 down
[9] = RPMI8226 myeloma cell viability, profiling panel, resazurin fluorescence, basal, 24 h, PK04 Diversity Set (AID 1180); conditions: higher = more signal;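 also: RPMI8826 multiple myeloma cell line at 5000 cells per well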
[10] = biological target: E3 ubiquitin-protein ligase XIAP (Homo sapiens) (UniProt P98170); assay: XIAP binders, primary screen, biophysical, small-molecule microarray, fluorescence 635 nm (AID 1181); conditions: small-molecule microarray binding, higher = more signal;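 also: score merges 667 nm emission and signal to noise over triplicate slides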
E3 ubiquitin-protein ligase XIAP (Homo sapiens), sequence (P98170 whole entry, looked up): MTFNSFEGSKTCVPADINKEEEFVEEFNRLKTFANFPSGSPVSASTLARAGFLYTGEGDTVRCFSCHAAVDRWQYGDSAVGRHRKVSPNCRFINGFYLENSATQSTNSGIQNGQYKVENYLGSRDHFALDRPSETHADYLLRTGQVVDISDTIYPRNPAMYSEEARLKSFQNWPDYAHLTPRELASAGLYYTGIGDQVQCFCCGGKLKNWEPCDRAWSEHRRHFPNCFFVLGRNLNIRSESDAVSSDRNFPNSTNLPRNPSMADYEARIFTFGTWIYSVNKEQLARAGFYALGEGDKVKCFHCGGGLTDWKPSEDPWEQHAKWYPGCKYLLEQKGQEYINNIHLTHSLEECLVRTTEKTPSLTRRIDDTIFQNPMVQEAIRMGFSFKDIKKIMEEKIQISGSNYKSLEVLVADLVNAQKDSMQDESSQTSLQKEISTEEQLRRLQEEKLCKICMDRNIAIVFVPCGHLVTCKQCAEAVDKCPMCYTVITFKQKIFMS

[11] = tested on: XIP peptide (Xip251-270) binding; assay: small-molecule binders of XIP peptide, primary screen, biochemical, small-molecule microarray, fluorescence 635/667 nm, 0.1 µg/mL protein (AID 1182); conditions: fluorescent protein binding, 635 nm, higher = more signal, called active from +8 up or from −8 down
XIP peptide (Xip251-270) = assay: small-molecule binders of XIP peptide, primary screen, biochemical, small-molecule microarray, fluorescence 635/667 nm, 0.5 µg/mL protein (AID 1183); conditions: small-molecule microarray binding, fluorescence 635 nm; higher = more signal
[12] = Plasmodium falciparum growth inhibition, primary screen, strain 3D7, DAPI fluorescence, 100 nL (AID 1184);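 also: parasites grown inside human red blood cells in medium with human serum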; conditions: P. falciparum 3D7 growth, 3 d, higher = more signal
[13] = biological target: Homeobox protein Hox-A13 (Mus musculus) (UniProt Q62424); assay: inhibitors of HoxA13-DNA binding, primary screen, biochemical, fluorescence polarization, labeled oligonucleotide (AID 1185); conditions: 15 min, higher = more signal, called active from +8 up or from −8 down
Homeobox protein Hox-A13 (Mus musculus), sequence (Q62424 whole entry, looked up): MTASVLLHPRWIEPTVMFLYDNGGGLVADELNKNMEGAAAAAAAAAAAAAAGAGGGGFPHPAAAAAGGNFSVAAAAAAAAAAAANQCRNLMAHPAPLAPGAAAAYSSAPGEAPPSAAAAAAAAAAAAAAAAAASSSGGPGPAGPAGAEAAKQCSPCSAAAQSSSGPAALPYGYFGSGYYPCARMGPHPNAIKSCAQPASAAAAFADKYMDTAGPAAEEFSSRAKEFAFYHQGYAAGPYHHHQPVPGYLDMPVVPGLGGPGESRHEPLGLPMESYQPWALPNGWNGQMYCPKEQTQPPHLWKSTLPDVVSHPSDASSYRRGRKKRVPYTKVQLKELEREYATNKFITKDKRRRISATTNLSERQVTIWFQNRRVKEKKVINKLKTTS

[14] = inhibitors of hydroxyurea-induced Chk1 phosphorylation, primary screen, imaging, HeLa, phospho-Chk1 antibody, percent positive cells (AID 1186); conditions: hydroxyurea-induced phospho-Chk1 immunofluorescence imaging, higher = more signal
[15] = inhibitors of hydroxyurea-induced Chk1 phosphorylation, primary screen, imaging, HeLa, phospho-Chk1 nuclear intensity (AID 1187); conditions: hydroxyurea-induced phospho-Chk1 immunofluorescence imaging, higher = more signal

Compound	z-score [1]	z-score [2]	z-score [3]	composite z-score [4]	z-score [5]	z-score [6]	z-score [7]	z-score [8]	z-score [9]	composite z-score [10]	composite z-score [11]	composite z-score (XIP peptide (Xip251-270))	z-score [12]	z-score [13]	z-score [14]	z-score [15]
CCCC[C@@H]1C[C@H]1[C@@H](NC(=O)c1ccco1)c1ccc(Cl)cc1	-0.653	1.44 (inactive)	0.134 (inactive)	-0.284 (inactive)	0.343 (inactive)	0.657 (inactive)	-0.181 (inactive)	0.16 (inactive)	-0.0142	-0.124	0.593 (inactive)	-0.111	-0.727	-3.18 (inactive)	-0.522 (inactive)	-0.995 (inactive)
O=C(NCc1ccccc1)[C@@]1(Cc2ccccc2)N=C(c2ccc(OCCCO)cc2)O[C@H]1c1ccccc1	-0.0664	0.629 (inactive)	-1.67 (inactive)	0.987 (inactive)	0.494 (inactive)	1.7 (inactive)	0.482 (inactive)	-0.3 (inactive)	-2.66	-0.0563	1.46 (inactive)	0.684	-2.39	-1.7 (inactive)	-0.306 (inactive)	0.0631 (inactive)
[N-]=[N+]=NCc1ccccc1C[C@]1(C(=O)O)N=C(c2ccc(OCCCO)cc2)O[C@H]1c1ccccc1N=[N+]=[N-]	-0.213	-0.496 (inactive)	-1.43 (inactive)	2.26 (inactive)	-0.043 (inactive)	1.45 (inactive)	0.989 (inactive)	-0.0775 (inactive)	-1.82	0.0808	0.525 (inactive)	0.771	-1.57	-3.84 (inactive)	-0.1 (inactive)	0.16 (inactive)
COc1cc2c(cc1O)C=[N+](Cc1cccc(OC(F)(F)F)c1)CC2	-0.935	0.165 (inactive)	-0.682 (inactive)	-3.35 (inactive)	-0.531 (inactive)	-0.957 (inactive)	0.0214 (inactive)	0.569 (inactive)	-1.25	-0.259	-0.103 (inactive)	0.0686	-1.94	-3.45 (inactive)	-0.0564 (inactive)	-0.707 (inactive)
NCCCCCNC(=O)[C@@H]1C[C@@H]2C(=O)N[C@@H](Cc3ccccc3)C(=O)N2[C@@H]1c1cccc(OCCO)c1	-0.837	1.04 (inactive)	-0.104 (inactive)	0.251 (inactive)	0.174 (inactive)	0.606 (inactive)	-0.297 (inactive)	-0.457 (inactive)	-0.603	0.416	0.251 (inactive)	0.595	0.304	-4.39 (inactive)	-0.143 (inactive)	-0.223 (inactive)
Cc1ccc(S[C@]2(C(=O)NC3CC3)CC(=O)N(C3Cc4ccccc4C3)[C@@H]2c2ccc(CO)cc2)cc1	-0.122	-0.612 (inactive)	0.0142 (inactive)	-1.85 (inactive)	0.472 (inactive)	-1.52 (inactive)	0.851 (inactive)	1.26 (inactive)	0.0919	-0.162	0.136 (inactive)	0.876	-0.275	-2.74 (inactive)	-0.671 (inactive)	-0.716 (inactive)
C=CCOC(=O)[C@H]1[C@@H]2C(=O)O[C@@H](c3ccccc3)[C@@H](c3ccccc3)N2[C@@H](c2ccc(OCCOC(=O)[C@@H]3C[C@@H]4C(=O)N5CCC[C@H]5C(=O)N4[C@@H]3c3cccc(OCCO)c3)cc2)[C@]12C(=O)Nc1ccccc12	-1	1.15 (inactive)	0.0098 (inactive)	0.613 (inactive)	2.06 (inactive)	1.76 (inactive)	-0.701 (inactive)	-1.5 (inactive)	-0.0769	-0.22	1.48 (inactive)	0.846	-1.71	-0.113 (inactive)	-0.934 (inactive)	-0.0548 (inactive)
[N-]=[N+]=NCc1ccccc1C[C@]1(C(=O)N2CCOCC2)N=C(c2ccc(OCCCO)cc2)O[C@H]1c1ccccc1N=[N+]=[N-]	0.168	-1.05 (inactive)	-1.21 (inactive)	0.152 (inactive)	-0.357 (inactive)	-0.405 (inactive)	1.14 (inactive)	0.957 (inactive)	-1.61	-0.113	0.141 (inactive)	0.229	-2.6	-2.96 (inactive)	-0.551 (inactive)	-0.635 (inactive)
COc1ccc(C(=O)Nc2ccc(CN3C(=O)[C@@]4(O[C@@H](CC(=O)N5CCC[C@H]5CO)[C@H]([Si](C)(C)c5ccc(OC)cc5)[C@H]4C)c4ccccc43)cc2)cc1	0.294	-0.871 (inactive)	-0.675 (inactive)	-6.57 (inactive)	1.58 (inactive)	0.515 (inactive)	1.28 (inactive)	1.26 (inactive)	-0.677	0.0774	0.135 (inactive)	0.703	-0.183	-3.33 (inactive)	-0.0567 (inactive)	0.829 (inactive)
COC(=O)[C@@]1(Cc2ccccc2)[C@H]2c3cc(C(=O)N4CCCC4)n(CC4CC4)c3C[C@H]2CN1C(=O)c1ccccc1	-1.34	1.38 (inactive)	-1.75 (inactive)	-0.0475 (inactive)	0.936 (inactive)	1.25 (inactive)	-0.889 (inactive)	-1.44 (inactive)	-2.27	0.637	0.258 (inactive)	0.628	-1.79	-5.17 (inactive)	0.874 (inactive)	0.76 (inactive)
CS(=O)(=O)CCOC(=O)C1=CC(CCCO)=CC(c2ccc(CN3CCCC3)cc2)N(Cc2cc3c(cc2Br)OCO3)C=C1C(=O)OCCS(C)(=O)=O (stereo not drawn)	0.0305	-3.3 (inactive)	0.56 (inactive)	-4.55 (inactive)	-0.66 (inactive)	0.526 (inactive)	0.549 (inactive)	0.325 (inactive)	1.31	-0.0773	0.597 (inactive)	0.732	-2.66	-0.776 (inactive)	-1.45 (inactive)	-0.549 (inactive)
CCCCCN1CC=CC23O[C@@H]4/C=C\CCCOC(=O)C4[C@H]2C(=O)N(C(CO)C(C)C)[C@@H]3C1=O (stereo partly drawn)	1.05	0.367 (inactive)	0.641 (inactive)	-2.08 (inactive)	-0.124 (inactive)	0.226 (inactive)	0.299 (inactive)	0.0539 (inactive)	0.574	0.177	-0.0186 (inactive)	0.0798	0.609	-4.65 (inactive)	-0.609 (inactive)	-0.33 (inactive)
CCOC(=O)[C@H]1C/C=C/C[C@H](C(=O)OCC)C(=O)O[C@H]2[C@@H](OC)O[C@H](CO)[C@@H](OC(=O)Nc3cccc(F)c3)[C@@H]2OC1=O	-5.49	-0.218 (inactive)	-9.05 (active)	-0.0103 (inactive)	1.74 (inactive)	1.84 (inactive)	0.675 (inactive)	1.23 (inactive)	-7.34	0.125	1.17 (inactive)	0.526	-1.73	-2.16 (inactive)	-0.197 (inactive)	-0.145 (inactive)
CN(C)CCCNC(=O)[C@@]1(c2ccc([N+](=O)[O-])cc2)CC(=O)N(C2CCCCC2)[C@@H]1c1ccc(CO)cc1I	-6.5	-11.7 (active)	-9.1 (active)	-1.19 (inactive)	0.0714 (inactive)	0.344 (inactive)	0.725 (inactive)	-1.28 (inactive)	-6.61	0.125	-0.117 (inactive)	0.248	-2.17	0.362 (inactive)	-0.227 (inactive)	-0.413 (inactive)
COCCOC(=O)N1C(=O)[C@@]2(c3cc(C#Cc4ccc(OC)cc4)ccc31)[C@H](C(N)=O)[C@H]1C(=O)O[C@H](c3ccccc3)[C@H](c3ccccc3)N1[C@@H]2c1ccccc1OCCO	-0.483	1.06 (inactive)	-2.17 (inactive)	0.361 (inactive)	2.94 (inactive)	1.5 (inactive)	-0.688 (inactive)	-0.469 (inactive)	-2.68	0.0748	1.85 (inactive)	0.888	-2.04	-1.77 (inactive)	-0.111 (inactive)	-0.559 (inactive)
CC(C)C(CO)N1C(=O)[C@@H]2[C@H]3C(=O)OCC=C[C@H]3OC23C=CCN(C(C)C)C(=O)[C@@H]13 (stereo partly drawn)	1.18	0.55 (inactive)	0.713 (inactive)	0.0658 (inactive)	-0.565 (inactive)	0.73 (inactive)	0.074 (inactive)	-0.137 (inactive)	0.634	-0.0719	1.63 (inactive)	-0.0455	-0.499	-4.02 (inactive)	0.475 (inactive)	0.305 (inactive)
COC(=O)c1c(CC[C@@H](CO)NC(=O)N[C@H](Cn2cc(Cc3ccccc3)nn2)C(C)C)oc(C(C)=O)c1C(=O)OC	-0.61	-1.64 (inactive)	-0.0537 (inactive)	-3.09 (inactive)	0.656 (inactive)	-0.705 (inactive)	1.58 (inactive)	0.582 (inactive)	-0.193	-0.121	0.369 (inactive)	-0.0446	-1.99	-0.701 (inactive)	1.02 (inactive)	1.38 (inactive)
O=C(NCC(F)(F)F)[C@@H]1c2ccccc2C(=O)N(C2CCCCC2)[C@H]1c1ccc(CO)cc1	-0.501	0.804 (inactive)	-0.435 (inactive)	0.843 (inactive)	-0.255 (inactive)	1.11 (inactive)	-0.0514 (inactive)	-0.335 (inactive)	0.538	0.056	0.0572 (inactive)	0.434	-0.676	-3.32 (inactive)	0.142 (inactive)	-0.156 (inactive)

From PubChem BioAssay
